Targets include PITX2 (Homo sapiens, UniProt Q99697 72-157); SHOX (Homo sapiens, UniProt O15266 103-189, R173C); HESX1 (Homo sapiens, UniProt Q9UBX0 95-180, R109Q).
Common to all, as to assay: PBM; 200 nM protein, PBS
What all share (settings): dsDNA, one strand shown

The target in assay [1] is T1, NKX2-6 (Homo sapiens, UniProt A6NCS4 118-204).
T1 sequence: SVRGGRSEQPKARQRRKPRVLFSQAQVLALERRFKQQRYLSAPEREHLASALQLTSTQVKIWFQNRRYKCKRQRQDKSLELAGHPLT

Assay [2] addresses T2, NKX2-6 (Homo sapiens, UniProt A6NCS4 118-204, F151L).
T2 sequence: T1 sequence with F34L

Assay [3] deals with NKX3-2 (Homo sapiens, UniProt P78367 192-278, P234S).
Assay [4] deals with NKX3-2 (Homo sapiens, UniProt P78367 192-278).
Assay [5] concerns the target T3, PAX4 (Homo sapiens, UniProt O43316 9-242, R200Q).
T3 sequence: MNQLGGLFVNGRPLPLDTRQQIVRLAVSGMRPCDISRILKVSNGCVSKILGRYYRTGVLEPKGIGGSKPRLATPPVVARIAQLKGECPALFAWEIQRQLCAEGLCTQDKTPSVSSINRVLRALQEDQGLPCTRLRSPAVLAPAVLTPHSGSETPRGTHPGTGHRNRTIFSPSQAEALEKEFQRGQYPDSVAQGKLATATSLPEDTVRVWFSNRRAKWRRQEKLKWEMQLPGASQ

Assay [6] concerns the target T4, PAX4 (Homo sapiens, UniProt O43316 9-242, R227W).
T4 sequence: T3 sequence with Q192R, R219W

Assay [7] deals with PROP1 (Homo sapiens, UniProt O75360 56-141, R99H).
Assay [8] has as its target PROP1 (Homo sapiens, UniProt O75360 56-141, F88S).
The target of assay [9] is HOXD13 (Homo sapiens, UniProt P35453 263-343).
The target of assay [10] is HOXD13 (Homo sapiens, UniProt P35453 263-343, T313A).

Results on 65 sequences are retold here after publication PMC11006913.

Residue numbers refer to the chain shown, from its start.

Sequence of NKX3-2 (Homo sapiens, UniProt P78367 192-278) (P78367 192-278): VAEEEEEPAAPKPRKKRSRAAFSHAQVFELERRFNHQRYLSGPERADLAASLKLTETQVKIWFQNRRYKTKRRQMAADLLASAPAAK
Sequence of NKX3-2 (Homo sapiens, UniProt P78367 192-278, P234S) (P78367 192-278 P234S): as the sequence (P78367 192-278) above, with P43S counted along it
Sequence of PROP1 (Homo sapiens, UniProt O75360 56-141, F88S) (O75360 56-141 F88S): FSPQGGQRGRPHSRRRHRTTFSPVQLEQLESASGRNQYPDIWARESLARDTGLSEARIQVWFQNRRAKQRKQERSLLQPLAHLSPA
Sequence of PROP1 (Homo sapiens, UniProt O75360 56-141, R99H) (O75360 56-141 R99H): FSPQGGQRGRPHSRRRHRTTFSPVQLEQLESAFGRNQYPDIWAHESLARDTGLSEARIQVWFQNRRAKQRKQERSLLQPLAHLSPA
Sequence of SHOX (O15266 103-189 R173C): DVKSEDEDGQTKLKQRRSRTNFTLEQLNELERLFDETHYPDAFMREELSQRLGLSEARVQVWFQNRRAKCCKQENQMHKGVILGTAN
Sequence of HOXD13 (Homo sapiens, UniProt P35453 263-343) (P35453 263-343): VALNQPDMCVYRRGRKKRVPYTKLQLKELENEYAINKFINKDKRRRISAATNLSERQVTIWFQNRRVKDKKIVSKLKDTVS
Sequence of HESX1 (Q9UBX0 95-180 R109Q): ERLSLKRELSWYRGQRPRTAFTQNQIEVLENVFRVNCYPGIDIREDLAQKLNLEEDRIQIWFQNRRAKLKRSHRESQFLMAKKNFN
Sequence of HOXD13 (Homo sapiens, UniProt P35453 263-343, T313A) (P35453 263-343 T313A): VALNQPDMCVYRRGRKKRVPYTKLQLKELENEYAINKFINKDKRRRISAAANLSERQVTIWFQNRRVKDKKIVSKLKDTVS

For CCCGTTCG, the binding signal with NKX2-6 [1] is 9.17 upbm affinity estimate (log intensity, higher = more binding, comparable within an allelic series); with NKX2-6 [2], 9.43 upbm affinity estimate (log intensity, higher = more binding, comparable within an allelic series); with NKX3-2 [3] it was 10.5 upbm affinity estimate (log intensity, higher = more binding, comparable within an allelic series); in the assay with NKX3-2 [4], 10.5 upbm affinity estimate (log intensity, higher = more binding, comparable within an allelic series).
CCCGCGTC: the binding signal with NKX2-6 [1] is 9.23 upbm affinity estimate (log intensity, higher = more binding, comparable within an allelic series); with NKX2-6 [2] it was 9.39 upbm affinity estimate (log intensity, higher = more binding, comparable within an allelic series).
Regarding CAGTCTGC, the binding signal with NKX2-6 [1] was 9.37 upbm affinity estimate (log intensity, higher = more binding, comparable within an allelic series); with NKX2-6 [2], 9.38 upbm affinity estimate (log intensity, higher = more binding, comparable within an allelic series).
For the sequence CCGGCACC, the binding signal in the assay with NKX2-6 [1] is 9.34 upbm affinity estimate (log intensity, higher = more binding, comparable within an allelic series); with NKX2-6 [2] it was 9.34 upbm affinity estimate (log intensity, higher = more binding, comparable within an allelic series).
As for AAGTCATT, the binding signal was 11.3 upbm affinity estimate (log intensity, higher = more binding, comparable within an allelic series) with NKX2-6 [1] and 9.8 upbm affinity estimate (log intensity, higher = more binding, comparable within an allelic series) with NKX2-6 [2].
As to GATGATAA, the binding signal with PITX2 is 9.84 upbm affinity estimate (log intensity, higher = more binding, comparable within an allelic series).
With GCAGTCCC, the binding signal in the assay with NKX2-6 [1] was 9.36 upbm affinity estimate (log intensity, higher = more binding, comparable within an allelic series); with NKX2-6 [2], 9.32 upbm affinity estimate (log intensity, higher = more binding, comparable within an allelic series).
CCGCGTTC: the binding signal was 9.4 upbm affinity estimate (log intensity, higher = more binding, comparable within an allelic series) in the assay with NKX2-6 [1] and 9.39 upbm affinity estimate (log intensity, higher = more binding, comparable within an allelic series) with NKX2-6 [2].
Turning to CCTTAAGA, the binding signal is 12.4 upbm affinity estimate (log intensity, higher = more binding, comparable within an allelic series) with NKX2-6 [1] and 10.1 upbm affinity estimate (log intensity, higher = more binding, comparable within an allelic series) in the assay with NKX2-6 [2].
As to CCCAAGGC, the binding signal with NKX2-6 [1] is 9.12 upbm affinity estimate (log intensity, higher = more binding, comparable within an allelic series); with NKX2-6 [2] it was 9.27 upbm affinity estimate (log intensity, higher = more binding, comparable within an allelic series).
With AAATTAGA, the binding signal with PAX4 [5] was 11.9 upbm affinity estimate (log intensity, higher = more binding, comparable within an allelic series); with PAX4 [6], 10.9 upbm affinity estimate (log intensity, higher = more binding, comparable within an allelic series).
Regarding ACGGACGA, the binding signal with NKX2-6 [1] was 9.27 upbm affinity estimate (log intensity, higher = more binding, comparable within an allelic series); with NKX2-6 [2], 9.49 upbm affinity estimate (log intensity, higher = more binding, comparable within an allelic series).
As for AAGTACTG, the binding signal is 12.7 upbm affinity estimate (log intensity, higher = more binding, comparable within an allelic series) with NKX2-6 [1] and 10.3 upbm affinity estimate (log intensity, higher = more binding, comparable within an allelic series) in the assay with NKX2-6 [2].
Regarding ATCCGCAG, the binding signal was 9.55 upbm affinity estimate (log intensity, higher = more binding, comparable within an allelic series) with NKX2-6 [1] and 9.47 upbm affinity estimate (log intensity, higher = more binding, comparable within an allelic series) with NKX2-6 [2].
Consider AAAGAGGG, for which the binding signal in the assay with NKX2-6 [1] is 11.6 upbm affinity estimate (log intensity, higher = more binding, comparable within an allelic series); with NKX2-6 [2], 9.79 upbm affinity estimate (log intensity, higher = more binding, comparable within an allelic series).
As to CGGTGGCC, the binding signal with NKX2-6 [1] was 9.03 upbm affinity estimate (log intensity, higher = more binding, comparable within an allelic series); in the assay with NKX2-6 [2], 9.22 upbm affinity estimate (log intensity, higher = more binding, comparable within an allelic series).
Regarding ACCAGAGC, the binding signal was 9.39 upbm affinity estimate (log intensity, higher = more binding, comparable within an allelic series) in the assay with NKX2-6 [1] and 9.5 upbm affinity estimate (log intensity, higher = more binding, comparable within an allelic series) with NKX2-6 [2].
Turning to AGCCCTCA, the binding signal with NKX2-6 [1] is 11.1 upbm affinity estimate (log intensity, higher = more binding, comparable within an allelic series); in the assay with NKX2-6 [2] it was 9.52 upbm affinity estimate (log intensity, higher = more binding, comparable within an allelic series); with NKX3-2 [3], 11.5 upbm affinity estimate (log intensity, higher = more binding, comparable within an allelic series); with NKX3-2 [4] it was 11.6 upbm affinity estimate (log intensity, higher = more binding, comparable within an allelic series).
Take CCGGGAAC: the binding signal with NKX2-6 [1] is 9.33 upbm affinity estimate (log intensity, higher = more binding, comparable within an allelic series); with NKX2-6 [2], 9.31 upbm affinity estimate (log intensity, higher = more binding, comparable within an allelic series); with NKX3-2 [3] it was 10.5 upbm affinity estimate (log intensity, higher = more binding, comparable within an allelic series); with NKX3-2 [4] it was 10.5 upbm affinity estimate (log intensity, higher = more binding, comparable within an allelic series).
Consider AGGGACGA, for which the binding signal with NKX2-6 [1] is 9.37 upbm affinity estimate (log intensity, higher = more binding, comparable within an allelic series); in the assay with NKX2-6 [2], 9.28 upbm affinity estimate (log intensity, higher = more binding, comparable within an allelic series).
For the sequence ATTAGGCC, the binding signal with PITX2 is 10 upbm affinity estimate (log intensity, higher = more binding, comparable within an allelic series).
GACGGTGA: the binding signal in the assay with PITX2 was 8.15 upbm affinity estimate (log intensity, higher = more binding, comparable within an allelic series).
Regarding GCATGCAC, in the assay with PITX2, the binding signal was 7.85 upbm affinity estimate (log intensity, higher = more binding, comparable within an allelic series).
Take TGGTCGAA: in the assay with PITX2, the binding signal is 7.84 upbm affinity estimate (log intensity, higher = more binding, comparable within an allelic series).
Same read-out and setting: for AGGGCTTA the value was 12.3 upbm affinity estimate (log intensity, higher = more binding, comparable within an allelic series); for ATATAAAG, 9.37 upbm affinity estimate (log intensity, higher = more binding, comparable within an allelic series); for CGGTGATA, 9.92 upbm affinity estimate (log intensity, higher = more binding, comparable within an allelic series).
As to ATTACAGA, the binding signal with PITX2 is 9.82 upbm affinity estimate (log intensity, higher = more binding, comparable within an allelic series).
The same measure, in the same setting: for GGCATTAC the value was 10.5 upbm affinity estimate (log intensity, higher = more binding, comparable within an allelic series); for ACAATCCC, 10.3 upbm affinity estimate (log intensity, higher = more binding, comparable within an allelic series); for CAACGGGC, 7.95 upbm affinity estimate (log intensity, higher = more binding, comparable within an allelic series).
Still for that read-out and setting: for GAATATTA the value was 9.35 upbm affinity estimate (log intensity, higher = more binding, comparable within an allelic series); for ATGAGCCC, 9.64 upbm affinity estimate (log intensity, higher = more binding, comparable within an allelic series).
Consider ATTCAAAT, for which the binding signal in the assay with PITX2 was 9.75 upbm affinity estimate (log intensity, higher = more binding, comparable within an allelic series).
In the case of AGCGATGC, in the assay with PITX2, the binding signal is 7.81 upbm affinity estimate (log intensity, higher = more binding, comparable within an allelic series).
Take ACACCAGC: the binding signal with PITX2 is 8.12 upbm affinity estimate (log intensity, higher = more binding, comparable within an allelic series).
Turning to GTGCCAGA, in the assay with PITX2, the binding signal is 8.11 upbm affinity estimate (log intensity, higher = more binding, comparable within an allelic series).
For the sequence GCAGTCGC, the binding signal with PITX2 was 7.82 upbm affinity estimate (log intensity, higher = more binding, comparable within an allelic series).
As for CTGGCCGC, the binding signal in the assay with PITX2 was 8.13 upbm affinity estimate (log intensity, higher = more binding, comparable within an allelic series).
Take ATTATCAC: the binding signal in the assay with PITX2 was 10.2 upbm affinity estimate (log intensity, higher = more binding, comparable within an allelic series).
Regarding TAGATTAA, the binding signal in the assay with PITX2 was 12.4 upbm affinity estimate (log intensity, higher = more binding, comparable within an allelic series).
The same measure, in the same setting: for ACGTTCCG the value was 7.96 upbm affinity estimate (log intensity, higher = more binding, comparable within an allelic series); for CGGGCACA, 8 upbm affinity estimate (log intensity, higher = more binding, comparable within an allelic series); for AAGCTGAA, 9.66 upbm affinity estimate (log intensity, higher = more binding, comparable within an allelic series).
Turning to CCGTACCC, in the assay with PITX2, the binding signal is 7.91 upbm affinity estimate (log intensity, higher = more binding, comparable within an allelic series).
As to ACCATCGT, the binding signal with PITX2 was 7.89 upbm affinity estimate (log intensity, higher = more binding, comparable within an allelic series).
With AATCCAAT, in the assay with PITX2, the binding signal is 10.9 upbm affinity estimate (log intensity, higher = more binding, comparable within an allelic series).
As for ACTCGACC, the binding signal with PITX2 is 7.76 upbm affinity estimate (log intensity, higher = more binding, comparable within an allelic series).
On to CCGAGCAG, for which the binding signal with PITX2 was 8.01 upbm affinity estimate (log intensity, higher = more binding, comparable within an allelic series).
With CAACCATC, in the assay with PITX2, the binding signal was 8.24 upbm affinity estimate (log intensity, higher = more binding, comparable within an allelic series).
Consider CCTACGTC, for which the binding signal with PITX2 is 7.98 upbm affinity estimate (log intensity, higher = more binding, comparable within an allelic series).
As to ACATACGT, in the assay with PITX2, the binding signal was 8.05 upbm affinity estimate (log intensity, higher = more binding, comparable within an allelic series).
Regarding CCTCAACG, the binding signal with PITX2 is 7.97 upbm affinity estimate (log intensity, higher = more binding, comparable within an allelic series).
On the same count and under the same terms, for CGTTGTCA the value was 8.02 upbm affinity estimate (log intensity, higher = more binding, comparable within an allelic series); for ACAGATCT, 9.05 upbm affinity estimate (log intensity, higher = more binding, comparable within an allelic series); for AAAGCCGA, 9.6 upbm affinity estimate (log intensity, higher = more binding, comparable within an allelic series).
Turning to CATTATTC, the binding signal with PITX2 is 9.49 upbm affinity estimate (log intensity, higher = more binding, comparable within an allelic series).
AACGAGGC: in the assay with PITX2, the binding signal was 7.79 upbm affinity estimate (log intensity, higher = more binding, comparable within an allelic series).
CCATTCAC: the binding signal with PITX2 is 8.31 upbm affinity estimate (log intensity, higher = more binding, comparable within an allelic series).
For the sequence AGCACGCC, in the assay with PITX2, the binding signal was 8.07 upbm affinity estimate (log intensity, higher = more binding, comparable within an allelic series).
For the sequence AGCGTGGG, the binding signal with PITX2 is 8.14 upbm affinity estimate (log intensity, higher = more binding, comparable within an allelic series).
With AATTATGG, the binding signal with SHOX was 9.26 upbm affinity estimate (log intensity, higher = more binding, comparable within an allelic series).
For AATTAGGT, the binding signal is 9.2 upbm affinity estimate (log intensity, higher = more binding, comparable within an allelic series) in the assay with SHOX; 8.66 upbm affinity estimate (log intensity, higher = more binding, comparable within an allelic series) with HESX1; 10.6 upbm affinity estimate (log intensity, higher = more binding, comparable within an allelic series) with PROP1 [7]; 7.74 upbm affinity estimate (log intensity, higher = more binding, comparable within an allelic series) with PROP1 [8].
In the case of AGGAGGCC, the binding signal was 6.81 upbm affinity estimate (log intensity, higher = more binding, comparable within an allelic series) with PROP1 [7] and 6.57 upbm affinity estimate (log intensity, higher = more binding, comparable within an allelic series) with PROP1 [8].
On to AAAATTAA, for which the binding signal was 10.9 upbm affinity estimate (log intensity, higher = more binding, comparable within an allelic series) in the assay with HOXD13 [9] and 10.8 upbm affinity estimate (log intensity, higher = more binding, comparable within an allelic series) with HOXD13 [10].
